Compound activity as filed in PubChem BioAssay.
A selection: hits, their analogues and other compounds. The true share with any hit is near 3.1%.
PTAP TSG101 blk: blocks PTAP/TSG101 interaction to inhibit HIV-1 budding. Q99816. Fluorescence polarization, FITC-PTAP peptide / Tsg101 binding. Potency, µM (top dose mostly 115 µM), hits mostly inhibitors. 340,000 tested, under 10 active; active = well fitted inhibition curve with a large enough effect in the main read-out, with a control signal flat, not every such curve was filed as active; inconclusive = small, poorly fitted or top-dose-only effect, or effect the other way, or a change in a side signal; inactive = no such curve, though single readings can be large or run the other way
Target sequence (Q99816 whole entry, looked up): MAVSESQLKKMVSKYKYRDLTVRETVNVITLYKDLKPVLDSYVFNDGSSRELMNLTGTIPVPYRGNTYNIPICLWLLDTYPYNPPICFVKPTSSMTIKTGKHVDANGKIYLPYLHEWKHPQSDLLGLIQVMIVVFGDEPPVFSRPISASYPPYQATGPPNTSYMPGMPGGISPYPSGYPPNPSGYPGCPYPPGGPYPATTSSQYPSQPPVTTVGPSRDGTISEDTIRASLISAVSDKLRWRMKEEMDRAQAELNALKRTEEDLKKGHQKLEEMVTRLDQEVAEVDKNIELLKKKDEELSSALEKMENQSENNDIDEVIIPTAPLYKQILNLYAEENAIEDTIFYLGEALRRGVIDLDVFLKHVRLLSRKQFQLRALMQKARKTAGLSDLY
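Compounds were pin-transferred onto Tsg101 binding domain (10 uM final) in HEPES pH 7.5 buffer, then FITC-PTAP peptide was added at 50 nM final. After 20 min at RT, polarization reported peptide displacement across a qHTS concentration series.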
TSHR antag: blocks TSH signaling through the human TSH receptor; 0.2% of 330,000 active; TSHR-expressing cells, TSH-stimulated cAMP HTRF, 2 h; active compounds read low; activity change, negative = inhibition, % at 11.5 µM;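 active = activity change below a set negative limit, meaning inhibition stronger than a set level, cut at about -70% in these data; inconclusive = activity change between two set negative limits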
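Cell-based HTRF cAMP assay; TSHR cells + compound, TSH EC80 (4nM final), 2 h, 37 deg C. Lysis with anti-cAMP cryptate and cAMP-d2, 30 min RT, read 665/620 nm.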
VDR inhibitor: inhibitors of human vitamin D receptor; P11473; VDR-SRC2-3 peptide fluorescence polarization, 2 h; Potency, µM, usual class: inhibitors; 0.93% of 400,000 active; AID 504847
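Fluorescence polarization assay measuring small-molecule disruption of VDR binding to the coregulator peptide SRC2-3. Compounds were pin-transferred (23 nl) into the reagent mix and incubated 2 h at room temperature before reading.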
PLK1 PBD inh: blocks phosphopeptide binding to human PLK1 polo-box domain; P53350; Plk1 PBD binding of FITC phosphopeptide, fluorescence polarization; Potency, µM, hits mostly inhibitors; 2.8% of 360,000 active; also: series mostly up to about 57 µM; nearly all actives have a fitted effect of over 65% in size
uPA generation: blocks generation of uPA at the cell surface; AID 540303; Potency, µM (titrated, usually from 38.3 µM), actives largely listed as inhibitors; cell surface uPA generation assay, qHTS; 0.31% of 330,000 active; active = well fitted inhibition curve with a large enough effect; inconclusive = small, poorly fitted or top-dose-only effect; inactive = no such curve, though single readings can be large or run the other way; tested in mouse RAW 264.7 cells; also: nearly all actives have a fitted effect of over 55% in size
Numbers stand for hits; 0 = inactive; ? = inconclusive; - = no result shown. Unless noted, calls follow the shape of the dose curve; as a rule, active = well fitted curve in the direction sought with a large enough effect; inconclusive = small, poorly fitted or top-dose-only effect, or another doubt; inactive = no such curve, though single readings can be large; an effect the other way counts as inactive or inconclusive.

SMILES	PTAP TSG101 blk	TSHR antag	VDR inhibitor	PLK1 PBD inh	uPA generation
CC1CC2CCC(O2)C(C)C(=O)OC(C)CC2CCC(O2)C(C)C(=O)OC(C)CC2CCC(O2)C(C)C(=O)OC(C)CC2CCC(O2)C(C)C(=O)O1 (centres undefined)	-	-	0	-	-
CC1(C)C(=O)[C@@H]2OC2[C@@]2(C)C1CC(O)[C@]1(C)C2CC[C@@]2(C)C(c3ccoc3)OC(=O)C3OC312 (some centres undefined)	-	-	0	-	-
NCC[C@H](O)C(=O)N[C@H]1C[C@@H](N)[C@@H](O[C@H]2O[C@@H](CN)[C@@H](O)[C@@H](O)[C@@H]2N)[C@@H](O[C@H]2O[C@@H](CO)[C@@H](O)[C@@H]2O)[C@@H]1O	-	-	0	-	-
CC(C)c1cc2c(c(O)c1O)[C@@]1(C(=O)O)CCCC(C)(C)[C@@H]1CC2	-	-	20µM	-	-
OCC(O)Cc1ccc2c(c1)OCO2 (centres undefined)	-	-	0	-	-
Cc1ccc(-c2cc(-c3ccccc3)cc(-c3ccccc3)[n+]2-c2ccccc2)cc1	0	-94	0	0	10µM
Cn1cc(S(=O)(=O)N2CCc3ccccc32)cc1C(=O)NC(C)(C)C	0	0	0	0	?
CC(C)(C)C(O)C(Oc1ccc(-c2ccccc2)cc1)n1cncn1 (centres undefined)	-	-	0	-	-
COc1cc2c(cc1OC)[C@@H]1C(=O)c3ccc(OC)c(CC=C(C)C)c3OC1CO2 (some centres undefined)	-	-	0	-	-
O=C1NC(=O)C(=C/C=C/c2coc3ccc(Br)cc3c2=O)C(=O)N1	-	0	-	-	-
COCCNC(=O)Cn1cc(C=C2C(=O)NC(=O)NC2=O)c2ccccc21	?	0	0	6.7µM	0
C=CCn1c(C)c(C=C2C(=O)NC(=O)NC2=O)c2ccccc21	0	0	?	27µM	0
COc1c(/C=C2/C(=O)NC(=O)N(C)C2=O)c(CCN(C)C(=O)c2ccccc2)cc2c1OCO2	0	0	0	27µM	0
CCCCCOc1ccc(C)cc1CN(CCCl)CCCl	0	0	0	24µM	0
O=C(c1ccccc1F)c1cn(CC(=O)N2CCCC2)c2ccccc12	0	0	0	3µM	0
C=C1C(=O)O[C@@]23[C@H]1CC[C@@H](C)[C@@H]2CC[C@@]1(C)O[C@@H]31	0	0	0	0	?
C[C@]1(C(=O)O)CCC[C@]2(C)c3cc(O)ccc3CC[C@@H]12	-	-	0	-	-
COc1ccc(-c2ccccc2[C@H]2[C@@H]3C=CC[C@@H](C)[C@@H]3C(=O)N2Cc2ccccc2)cc1	0	0	?	0	?
O=c1[nH]c(=O)n(-c2ccccc2F)c(O)c1/C=C1\C=Nc2ccccc21	0	0	0	4.2µM	0
CC(C)(C)c1ccc(C(=O)NC(=S)Nn2cnnc2)cc1	0	0	0	?	0
N#CC(C#N)=NNc1ccc(OC(F)(F)F)cc1	-	-	0.89µM	-	-
CC(C)c1cc2c(c(O)c1O)[C@]1(C(=O)O)CCCC(C)(C)C1CC2 (some centres undefined)	-	-	45µM	-	-
CC(=O)N1CC[N+](C)(C)CC1	-	-	0	-	-
O=C1NC(=S)N(c2ccccc2F)C(=O)/C1=C\c1cccs1	0	0	?	7.5µM	0
CCOC(=O)c1c(C)c(P(=S)(N2CCOCC2)N2CCOCC2)n(C)c1C	0	0	0	27µM	0
SMILES	PTAP TSG101 blk	TSHR antag	VDR inhibitor	PLK1 PBD inh	uPA generation
O=[N+]([O-])C(Br)(CO)CO	-	-	5.6µM	-	-
CCCCCCCCCCCCCCOS(=O)(=O)O	-	-	28µM	-	-
C[n+]1c(-c2ccccc2)c2cc(N)ccc2c2ccc(N)cc21	0	0	0	0	7.1µM
O=C1NC(=O)C(=O)C(=O)N1	-	-	3.2µM	-	-
O=C1NC(=O)C(=Cc2coc3ccccc3c2=O)C(=O)N1	0	0	?	11µM	0
COc1ccc(-c2csc(NC(=O)C3CCN(C(=O)c4ccc(F)cc4)CC3)n2)cc1OC	-	0	0	0	?
CCc1c(C)nc(N)nc1N1N=C1SC(C(C)=O)C(C)=O	0	0	22µM	0	0
O=[N+]([O-])c1ccc(C(c2ccc([N+](=O)[O-])cc2)c2ccc([N+](=O)[O-])cc2)cc1	0	-	0	0	0
O=C1NC(=O)N(CCC2=CCCCC2)C(=O)/C1=C/c1ccc(O)cc1	0	0	?	2.7µM	0
COc1ccc(-c2ccc(OC)c(OC)c2OC)cc1	0	-	0	0	0
C[C@H](NC(=O)[C@@H](N)Cc1ccc(O)cc1)C(=O)N[C@@H](Cc1ccccc1)C(=O)N[C@@H](Cc1ccccc1)C(N)=O	-	-	0	-	-
CN(C)CCN(C)CCc1ccc(Cl)c(Cl)c1	-	-	0	-	-
O=C(Oc1ccccc1)N1CCC[C@@]2(CCN(Cc3ccccc3)C2)C1	-	-	0	-	-
O=C(c1ccccc1F)c1cn(CC(=O)N2CCOCC2)c2ccccc12	0	0	0	?	0
O=c1[nH]sc2cc(F)ccc12	0	0	7.1µM	3.8µM	0
Cc1ccc2cc3cc(C(=O)N4CCC5(CC4)OCCO5)oc3nc2c1	0	0	0	0	0
CCC(COC)Oc1cc(NCc2ccccc2)c2ncn(C(C)C)c2c1 (centres undefined)	0	0	22µM	?	?
CCOC(=O)c1c(N)n(CCN2CCCCC2)c2nc3ccccc3nc12	0	0	0	0	0
[O]=[Sb]([OH])([OH])[c]1ccccc1	-	-	79µM	-	-
CCOC(=O)c1c(C)n(Cc2ccc3c(c2)OCO3)c2ccc(O)cc12	0	0	0	0	0
CSc1nc(N)c(N=Nc2ccc([As](=O)(O)O)cc2)c(=O)[nH]1	0	0	50µM	11µM	0
CCn1c(N)c(C(=O)NC)sc1=S	0	0	25µM	2.7µM	0
CCOC(=O)[C@]12Cc3cc(Cl)ccc3[C@H]1N(C1CCCCC1)C(=O)c1ccccc12	-	-	-	1.9µM	-
CC(C)(C)C(=O)Nc1ccc(-c2csnn2)cc1	0	0	0	0	?
CCn1c(=S)sc2c(=O)[nH]c(SCC(=O)Nc3cc(OC)ccc3OC)nc21	0	0	0	?	0
SMILES	PTAP TSG101 blk	TSHR antag	VDR inhibitor	PLK1 PBD inh	uPA generation
Cc1cccc(N2C(=O)NC(=O)/C(=C\c3cc(C)n(-c4sc5c(c4C#N)CCCC5)c3C)C2=O)c1C	0	0	16µM	0.75µM	0
CCN(CC)C(=O)c1ccc(NC(=O)c2ccc(-c3nn(C)c(=O)c4ccccc34)cc2)cc1	0	0	0	30µM	0
CCN1C[C@@]2(COC)CCC(OC)[C@]34C5C[C@]6(O)[C@@H](OC)C[C@](OC(C)=O)(C([C@H](OC)C23)[C@H]14)C5[C@H]6OC(=O)c1ccc(OC)cc1 (some centres undefined)	-	-	0	-	-
N#CC(C#N)=NNc1ccc(S(=O)(=O)N2CCCC2)cc1	0	0	?	0	0
O=C(Oc1ccccc1)N1CCC[C@@]2(CCN(Cc3nccs3)C2)C1	-	-	0	-	-
CCN1C(=O)C(=Cc2ccc(C)s2)C(=O)N(CC)C1=S	0	0	?	0.53µM	0
CN1CCC(O)(c2ccc(Cl)cc2)C(C(=O)c2ccc(Cl)cc2)C1 (centres undefined)	0	0	?	4.7µM	0
O=C1CCC[C@H]2[C@H]3CCCN4CCCC(=CN12)[C@@H]34	-	-	0	-	-
O=C1NC(=O)N(CCC2=CCCCC2)C(=O)/C1=C/c1cccs1	0	0	?	0.75µM	0
O=C1NC(=O)N(c2ccc3c(c2)OCO3)C(=O)/C1=C\c1ccc(N2CCCCC2)o1	?	0	0	0	0
